Peg3 imprint: qHTS Assay for Compounds that Induce Erasure of Genomic Imprints; mouse ES Peg3-LacZ reporter, beta-gal luminescence, 40 h; Potency, µM (series often up to 60.7 µM), actives largely listed as activators; actives 0.02% (n = 110,000)
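Imprint erasure is scored as LacZ activity from the silenced maternal Peg3 allele in feeder-free female ES cells cultured 40 h with LIF. Luminescence is normalized to in-plate negative controls and fitted to the Hill equation.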
p53ts 32C tox: qHTS Screen for Compounds that Selectively Target Cancer Cells with p53 Mutations: Cytotoxicity of p53ts Cells at the Permissive Temperature; H1299-p53A138V at 32C, ATP luminescence viability, 24 h; Potency, µM (doses to about 46.1 µM), actives largely listed as cytotoxic; actives 0.93% (n = 130,000); AID 924, 2007; note: nearly all actives have a fitted effect of over 55% in size
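ATP-content luminescence (ATPlite) read-out after 24 h compound exposure at 32C in H1299-p53A138V cells (600/well). Tested up to 46 uM. Normalized to DMSO (0%) and 100 uM tamoxifen (100% killing); Hill-fit AC50.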
IkB signaling: IkB Signaling; Potency, µM (top dose mostly 57.1 µM); actives 0.04% (n = 110,000); ABC-DLBCL IkBa-CBG/CBR dual luciferase ratio, 4 h; response scale: scaled: untreated 0%, proteasome inhibitor 100%; active = well fitted curve in the direction sought with a large enough effect in the signal ratio, not every such curve was filed as active; inconclusive = small, poorly fitted or top-dose-only effect, or a change in a side signal; the % refers to the signal ratio;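 note: the direction sought is a rising ratio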
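Curves were fitted separately to fusion (green), unfused (red) and ratio luminescence, then classed by r2, magnitude and activity. Cells: OCI-Ly3, 4 h compound plus doxycycline at 37C; 10 uM MG-132 defined full response.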
p53ts 39C kill: qHTS Screen for Compounds that Selectively Target Cancer Cells with p53 Mutations: Cytotoxicity of p53ts Cells at the Nonpermissive Temperature; H1299-p53A138V viability at 39C, ATP luminescence, 24 h; Potency, µM (highest dose often 46.1 µM), usual class: cytotoxic; actives 1.5% (n = 130,000); AID 902, 2007; note: nearly all actives have a fitted effect of over 55% in size
Of the large screens only hits and unclear results are named; the others gave an inactive call. Shown are actives, neighbours in structure and some others; about 1.7% of the full set was active somewhere. Unless noted, calls come from the whole dose curve; as a rule, active = well fitted curve in the direction sought with a large enough effect; inconclusive = small, poorly fitted or top-dose-only effect, or another doubt; inactive = no such curve, though single readings can be large; an effect the other way counts as inactive or inconclusive.

O=C(NCCc1ccc(Cl)cc1)c1ccc2c(c1)nc1n2CCOC1	IkB signaling inconclusive
CC(=O)[C@@H]1CC[C@@H]2[C@@H]3CC=C4C[C@H](OS(=O)(=O)O)CC[C@@]4(C)[C@H]3CC[C@]21C	none (no result: Peg3 imprint)
Cc1sc2ncnc(Sc3nnnn3-c3ccccc3)c2c1C	p53ts 32C tox inconclusive, IkB signaling inconclusive
COc1cccc2oc(-c3ccc(O)cc3)cc(=O)c12	p53ts 32C tox 6.3µM, p53ts 39C kill 7.9µM
N#Cc1cccc(NC(=O)C2CCN(c3ncccn3)CC2)c1	none
O=c1n(CC2CO2)c(=O)n(CC2CO2)c(=O)n1CC1CO1 (centres undefined)	IkB signaling inconclusive, p53ts 39C kill 16µM
CCc1ccccc1NC(=O)c1nnn(CC(=O)Nc2c(C)cc(C)cc2C)c1N	none
CN(CC[C@@H](Oc1ccc(-c2ccccc2)cc1)c1ccc(F)cc1)CC(=O)O	none
C/C(=N\Nc1nc2ccccc2[nH]1)c1cc2ccccc2o1	p53ts 32C tox 15.8µM, p53ts 39C kill 12.6µM (no result: Peg3 imprint, IkB signaling)
O=C(NCCCN1CCN(c2ccc(F)cc2)CC1)c1sc2ncccc2c1-n1cccc1	IkB signaling inconclusive
COc1ccc(CCN(C)CCCOc2ccc(S(=O)(=O)c3[nH]c4ccccc4c3C(C)C)cc2)cc1OC	p53ts 32C tox 25.1µM, IkB signaling inconclusive, p53ts 39C kill 12.6µM
COc1cc2cc3c4c(cc(OC)c(OC)c4c2cc1OC)CCN3C	p53ts 32C tox 31.6µM, p53ts 39C kill 31.6µM
OC(CNCc1ccco1)COc1ccccc1 (centres undefined)	none
CNS(=O)(=O)c1cn(CC(=O)N2CCN(c3ccccc3OC)CC2)cc1S(=O)(=O)NC	none
COc1cc(O)c2c(O)c3c(c4c2c1[C@@]1(C4)C(C)=CCCC1(C)C)[C@H](O)[C@@]1(O)CC(=O)C(C(N)=O)=C(O)[C@]1(O)C3=O	none
Cc1nn(-c2ccccc2Cl)c(Cl)c1/C=N/Nc1cccc(C(=O)O)c1	p53ts 32C tox 11µM, p53ts 39C kill 11µM (no result: Peg3 imprint, IkB signaling)
Cn1cnc2c(=O)oc3ccc(S(=O)(=O)Nc4ccc(F)cc4)cc3c21	p53ts 39C kill 13µM
CCCCN(CC)C(=O)CSc1nc2n[nH]c(C)c2c(=N)n1-c1ccc(CC)cc1	IkB signaling inconclusive
CC(C)NC(=O)c1ccc(-n2c(-c3ccccc3)cc3c2CCCCC3)cc1	IkB signaling inconclusive
Cc1cn2c(=O)cc(COC(=O)c3ccc(NC(=O)c4ccccc4C)cc3)nc2s1	IkB signaling inconclusive
CC(=O)c1ccc(NC(=O)c2nc3ccccc3n(C)c2=O)cc1	p53ts 32C tox 2.51µM, p53ts 39C kill 2.51µM
CCOCc1cc(CN2CCN(c3cccc(Cl)c3)CC2)c(O)c2ncccc12	Peg3 imprint inconclusive, p53ts 39C kill 3.2µM
CCCCN(CCCC)S(=O)(=O)c1ccc(C(=O)Nc2nnc(COC)o2)cc1	p53ts 39C kill 10µM
Cc1cc(NC(=O)CCC2CCCCC2)no1	none (no result: Peg3 imprint, IkB signaling)
COC(=O)[C@@]1(Cc2ccc(OC)cc2)[C@@H]2[C@@H](CC(=O)[C@H]2CC(=O)C(=O)N2CCCC2)CN1C(=O)c1ccccc1	none (no result: IkB signaling)
Cc1c(-c2ccc(O)cc2)nn(-c2ccc(O)cc2)c1-c1ccc(OCCN2CCCCC2)cc1	p53ts 32C tox inconclusive, IkB signaling inconclusive, p53ts 39C kill 32µM
O=S(=O)(Nc1cccc(-c2ccc(N3CCCCC3)nn2)c1)c1ccc(F)cc1F	p53ts 32C tox 13µM, p53ts 39C kill inconclusive
CC(C)=NOC[C@@H](O)COCc1ccco1	none (no result: Peg3 imprint, IkB signaling)
CC(C)c1ccc(-c2nnn(CCC(=O)O)n2)cc1	p53ts 32C tox 10µM, IkB signaling inconclusive, p53ts 39C kill inconclusive
COc1ccc(-c2nsc(NC(=O)c3oc4cc(C)c(C)cc4c3C)n2)cc1	none
COC(=O)c1cc2oc3ccccc3c2n1CC(=O)Nc1ccc(Cl)cc1F	p53ts 39C kill 10µM
NC(=NCc1ccc(Cl)c(Cl)c1)NC(=O)c1nc(Cl)c(N)nc1N	p53ts 32C tox 13µM, p53ts 39C kill 13µM
COc1c(Cl)cc(C(=O)Nc2cccc(-c3nc4ccccc4[nH]3)c2)cc1Cl	p53ts 32C tox inconclusive, IkB signaling inconclusive, p53ts 39C kill 13µM

Bioassay records deposited in PubChem by National Center for Advancing Translational Sciences (NCATS).
